The whole screen tested about 70,000 compounds, of which about 120 (0.17%) were called active. Only a selection was taken, and actives are over-represented in it overall. Values without a mark were called inactive. Rule as the data show it: active = inhibition above about 34%; inconclusive = no clear call, values can overlap the other calls; inactive = below about 11%.
target: Isocitrate dehydrogenase [NADP] cytoplasmic (Homo sapiens) (UniProt O75874); assay: PubChem AID 624101; conditions: IDH1 R132H reductase, diaphorase/resazurin fluorescence, 60 min; at 10 µM; hits give high values;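 also: 0% = DMSO and 100% = no enzyme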
Sequence (O75874 whole entry R132H): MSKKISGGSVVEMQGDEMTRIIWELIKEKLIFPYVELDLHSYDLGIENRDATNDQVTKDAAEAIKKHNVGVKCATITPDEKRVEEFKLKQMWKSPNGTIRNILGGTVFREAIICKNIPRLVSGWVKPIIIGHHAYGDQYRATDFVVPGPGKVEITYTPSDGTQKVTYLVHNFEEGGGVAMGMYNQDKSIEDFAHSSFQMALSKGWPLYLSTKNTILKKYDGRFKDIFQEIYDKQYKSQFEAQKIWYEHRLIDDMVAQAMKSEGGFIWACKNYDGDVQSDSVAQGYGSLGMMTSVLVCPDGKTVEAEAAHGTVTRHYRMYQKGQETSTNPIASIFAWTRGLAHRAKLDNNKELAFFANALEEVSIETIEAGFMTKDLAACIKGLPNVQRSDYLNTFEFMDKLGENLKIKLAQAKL

Structure (SMILES)	inhibition
CO[C@@H]1CN(C)C(=O)c2ccc(NC(=O)C3CC3)cc2OC[C@H](C)N(C(=O)c2ccccc2)C[C@@H]1C	0.146%
CO[C@@H]1CN(C)C(=O)c2cc(NC(=O)Nc3cc(F)ccc3F)ccc2OC[C@H](C)N(C)C[C@@H]1C	-0.288%
O=C(C[C@@H]1C[C@@H]2c3cc(NS(=O)(=O)c4ccc(F)cc4)ccc3O[C@@H]2[C@H](CO)O1)N1CCCCC1	0.296%
O=C(N[C@@H]1CC[C@H](CCn2cc(C3CC3)nn2)O[C@H]1CO)c1cccnc1	0.0945%
O=C(C[C@H]1CC[C@@H](NC(=O)c2ccccc2)[C@@H](CO)O1)NCc1ccncn1	-0.091%
O=C(C[C@@H]1C=C[C@H](NC(=O)c2ccc3c(c2)OCO3)[C@H](CO)O1)NCc1ccc(Oc2ccccc2)cc1	-0.347%
CCCC#Cc1ccc2c(c1)O[C@@H](CN(C)CCC)[C@@H](C)CN([C@H](C)CO)S2(=O)=O	-0.176%
O=C(C[C@H]1CC[C@@H](NC(=O)Nc2ccc(C(F)(F)F)cc2)[C@H](CO)O1)NCc1cc(F)cc(F)c1	0.19%
Cc1ccc(S(=O)(=O)NCC[C@@H]2CC[C@H](NC(=O)c3ccccn3)[C@H](CO)O2)cc1	-0.387%
O=C(C[C@@H]1CC[C@H](NC(=O)CN2CCOCC2)[C@@H](CO)O1)NCCc1ccccc1	0.1%
O=C(N[C@@H]1CC[C@@H](CCn2cc(-c3ccccn3)nn2)O[C@@H]1CO)c1ccccc1	0.105%
Cc1noc(C)c1NC(=O)N(C)C[C@H]1Oc2ccc(NS(=O)(=O)c3ccc(Cl)cc3)cc2CC(=O)N([C@H](C)CO)C[C@@H]1C	0.108%
CO[C@@H]1CN(C)C(=O)c2cc(NC(=O)C3CC3)ccc2OC[C@H](C)N(C(=O)CN2CCOCC2)C[C@@H]1C	0.377%
C[C@@H]1CN([C@H](C)CO)C(=O)c2cc(C#CC3CC3)cnc2O[C@@H]1CN(C)Cc1cccc(C(=O)O)c1	-0.167%
Cc1ccc(-c2ccc3c(c2)O[C@@H](CN(C)C(=O)CC2CC2)[C@@H](C)CN([C@@H](C)CO)S3(=O)=O)cc1	-0.129%
C[C@@H]1CCCCO[C@@H](CN(C)C(=O)Nc2ccc(C(F)(F)F)cc2)[C@H](C)CN([C@H](C)CO)C(=O)c2cc(NC(=O)C3CCCCC3)ccc2O1	1.02%
CCCNC(=O)N1C[C@H](C)[C@H](OC)CN(C)C(=O)c2cc(NC(=O)CC)ccc2OC[C@H]1C	-0.059%
O=C(NCC[C@H]1CC[C@@H](NC(=O)C2CCCC2)[C@@H](CO)O1)c1cc(Cl)cc(Cl)c1	-0.187%
CO[C@@H]1CN(C)C(=O)c2cc(NC(=O)C3CC3)ccc2OC[C@@H](C)N(C(=O)c2ccncc2)C[C@H]1C	0.284%
CCCC(=O)Nc1ccc2c(c1)OC[C@H](C)N(CCC(F)(F)F)C[C@@H](C)[C@H](OC)CN(C)C2=O	-0.114%
O=S(=O)(N[C@@H]1CC[C@H](CCn2cc(C3(O)CCCC3)nn2)O[C@@H]1CO)c1ccc(Cl)cc1	0.461%
O=C(C[C@H]1C=C[C@@H](NC(=O)Nc2cc(F)ccc2F)[C@@H](CO)O1)NCc1ccc2c(c1)OCO2	-0.0695%

Structure (SMILES)	inhibition
CS(=O)(=O)Nc1ccc2c(c1)[C@H]1C[C@H](CC(=O)NCc3ccc(Cl)cc3)O[C@@H](CO)[C@H]1O2	-0.335%
CCC(=O)Nc1ccc2c(c1)C(=O)N(C)C[C@H](OC)[C@H](C)CN(C(=O)c1ccccc1F)[C@@H](C)CO2	-0.083%
CN(C)C(=O)C[C@@H]1C=C[C@H](NC(=O)Nc2cccc(F)c2)[C@H](CO)O1	0.0155%
O=C(NCC[C@@H]1CC[C@@H](NS(=O)(=O)c2cccc(F)c2)[C@H](CO)O1)C1CC1	0.164%
CO[C@H]1CN(C)C(=O)c2ccc(NC(=O)C3CCC3)cc2OC[C@@H](C)N(Cc2ccccn2)C[C@H]1C	0.331%
COc1ccccc1S(=O)(=O)N[C@@H]1C=C[C@H](CC(=O)N2CCN(C)CC2)O[C@@H]1CO	0.0315%
CC(C)NC(=O)N[C@H]1CC[C@H](CC(=O)NC2Cc3ccccc3C2)O[C@H]1CO	0.112%
CO[C@@H]1CN(C)C(=O)c2cc(NC(C)=O)ccc2OC[C@H](C)N(Cc2ccccc2F)C[C@@H]1C	-0.198%
CO[C@@H](CN(C)C(=O)c1cnccn1)[C@@H](C)CN([C@@H](C)CO)S(=O)(=O)c1ccc(Cl)cc1	0.106%
CO[C@H]1CN(C)C(=O)c2ccc(NC(=O)Nc3ccc4c(c3)OCO4)cc2OC[C@H](C)NC[C@H]1C	-0.152%
CO[C@@H]1CN(C)C(=O)c2ccc(NS(=O)(=O)c3cccc(Cl)c3)cc2OC[C@H](C)NC[C@H]1C	-0.827%
CO[C@H]1CN(C)C(=O)c2cc(NC(=O)C3CC3)ccc2OC[C@H](C)N(C(=O)CN(C)C)C[C@H]1C	0.155%
CN1CCN(C(=O)C[C@H]2C[C@H]3c4cc(NC(=O)Nc5ccccc5F)ccc4O[C@H]3[C@H](CO)O2)CC1	-0.523%
O=C(C[C@@H]1C[C@H]2c3cc(NC(=O)C4CCOCC4)ccc3O[C@H]2[C@@H](CO)O1)NCCN1CCCCC1	-0.003%
O=C(NCc1cccnc1)c1cnn2c(C(F)F)cc(-c3ccccc3)nc12	-0.254%
CO[C@@H]1CN(C)C(=O)c2cc(NS(=O)(=O)CC(F)(F)F)ccc2OC[C@@H](C)N(Cc2ccccn2)C[C@H]1C	0.0375%
CC(C)CC#Cc1ccc2c(c1)O[C@@H](CN(C)C(=O)c1ccccn1)[C@@H](C)CN([C@H](C)CO)S2(=O)=O	-2.87%
CCCN(C)C[C@@H]1Oc2cc(C#CCc3ccccc3)ccc2S(=O)(=O)N([C@H](C)CO)C[C@@H]1C	35.5% (active)
O=C(C[C@H]1C=C[C@H](NC(=O)CC2CC2)[C@H](CO)O1)NCc1ccc(Cl)cc1	-0.172%
CO[C@@H]1CN(C)C(=O)c2ccc(NS(=O)(=O)c3cccc(C)c3)cc2OC[C@@H](C)NC[C@H]1C	-0.0525%
O=C(NCC[C@H]1CC[C@@H](NC(=O)c2cnccn2)[C@H](CO)O1)Nc1ccc(Cl)cc1	-0.362%
O=C(C[C@H]1C[C@H]2c3cc(NS(=O)(=O)c4ccc(F)cc4)ccc3O[C@H]2[C@H](CO)O1)NCc1cc(F)ccc1F	-0.236%

Structure (SMILES)	inhibition
COCc1cn(CC[C@H]2CC[C@@H](NC(=O)Nc3ccc(OC)cc3)[C@@H](CO)O2)nn1	0.176%
CO[C@@H]1CN(C)C(=O)c2cc(NS(=O)(=O)c3ccccc3C)ccc2OC[C@@H](C)N(S(C)(=O)=O)C[C@@H]1C	-0.22%
COCC(=O)Nc1ccc2c(c1)OC[C@@H](C)N(C(=O)c1ccncc1)C[C@@H](C)[C@@H](OC)CN(C)C2=O	-0.0035%
Cc1ccc(S(=O)(=O)NCC[C@H]2CC[C@@H](NS(=O)(=O)c3ccccc3Cl)[C@H](CO)O2)cc1	0.263%
Cc1cccc(S(=O)(=O)N[C@H]2CC[C@@H](CCNS(=O)(=O)c3ccccc3F)O[C@H]2CO)c1	0.059%
O=C(C[C@H]1CC[C@H](NC(=O)C2CCC2)[C@@H](CO)O1)Nc1nccs1	0.192%
C/C=C/c1cnc2c(c1)C(=O)N([C@@H](C)CO)C[C@@H](C)[C@@H](CN(C)C(=O)c1cnccn1)O2	-1.79%
CO[C@H]1CN(C)C(=O)c2ccc(NS(=O)(=O)c3cn(C)cn3)cc2OC[C@H](C)N(C)C[C@H]1C	-0.0025%
COc1ccc(CNC(=O)C[C@@H]2CC[C@H](NC(=O)c3cccc(F)c3)[C@H](CO)O2)cc1	0.0345%
COc1ccc(NC(=O)N[C@H]2CC[C@H](CCn3cc(-c4ccccc4F)nn3)O[C@H]2CO)cc1	-0.29%
CN1CCN(C(=O)C[C@@H]2C[C@H]3c4cc(NC(=O)NC5CCCC5)ccc4O[C@H]3[C@H](CO)O2)CC1	-0.193%
CN(C)CCCNC(=O)C[C@@H]1C=C[C@H](NC(=O)Cc2cccnc2)[C@H](CO)O1	0.394%
O=C(N[C@H]1CC[C@@H](CCNS(=O)(=O)c2ccccc2)O[C@H]1CO)c1cccnc1	-0.222%
CO[C@@H]1CN(C)C(=O)c2ccc(NS(C)(=O)=O)cc2OC[C@H](C)N(C(=O)C2CC2)C[C@H]1C	-0.15%
C[C@@H]1CN([C@H](C)CO)S(=O)(=O)c2ccc(C3=CCCC3)cc2O[C@H]1CN(C)C(=O)c1ccccc1	1.4%
CCCC(=O)Nc1ccc2c(c1)OC[C@H](C)N(S(=O)(=O)c1cn(C)cn1)C[C@@H](C)[C@H](OC)CN(C)C2=O	-0.504%
CO[C@@H]1CN(C)C(=O)c2cc(NC(=O)c3ccc(F)cc3)ccc2OC[C@H](C)N(C(=O)CN(C)C)C[C@H]1C	-0.235%
O=C(N[C@H]1CC[C@@H](CCNS(=O)(=O)c2ccccc2)O[C@@H]1CO)c1cnccn1	-0.078%
CO[C@H]1CN(C)C(=O)c2ccc(NC(=O)c3nc4ccccc4s3)cc2OC[C@@H](C)N(Cc2cncnc2)C[C@H]1C	-1.03%
C[C@@H]1CN([C@@H](C)CO)S(=O)(=O)c2ccc(C#Cc3ccncc3)cc2O[C@@H]1CN(C)S(=O)(=O)c1ccccc1	-0.653%
C[C@@H]1CN([C@H](C)CO)S(=O)(=O)c2ccc(-c3ccncc3)cc2O[C@@H]1CN(C)C(=O)CN(C)C	0.556%

From PubChem BioAssay AID624101 (Broad Institute, 2012)
